Experimental data from the supplement of paper PMC10849652.
About 7,900 targets were measured; listed, in parts, are those with a hit and a random draw of the rest. About 0.6% of all pairs of compound and target were hits.

Columns and labels:
Assay in all cases: log2 fold change, soluble protein after heating vs DMSO (PISA); higher = thermal stabilisation; K562 cells, 10 uM, 30 min; active = over 0.2 and 3.5 SD of the protein, either way, in both replicates (recomputed)
[1] = compound: COC1=CC=C(C=C1)CN2C=CC3=C2C=C(C=C3)C(=O)NO
Procedure, shortened: (§1)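 K562 cells at 2×10^6 cells/mL were treated with 10 μM compound for 30 min. Aliquots were heated for 3 min across 48°C-58°C, pooled, and extracted in PBS with 0.5% NP-40 at 4°C; soluble protein was the supernatant after 21,000xg for 90 min. Soluble protein was quantified by TMTpro 16plex LC-MS/MS with channel sums equalised, and reported as log2 fold change in thermal stability against DMSO controls, with values from duplicates.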

filanesib = compound: CON(C)C(=O)N1N=C(c2cc(F)ccc2F)S[C@@]1(CCCN)c1ccccc1 [filanesib]
Procedure, shortened: as §1

zotarolimus = compound: CO[C@H]1C[C@@H]2CC[C@@H](C)[C@@](O)(O2)C(=O)C(=O)N2CCCC[C@H]2C(=O)O[C@H]([C@H](C)C[C@@H]2CC[C@H](n3cnnn3)[C@H](OC)C2)CC(=O)[C@H](C)/C=C(\C)[C@@H](O)[C@@H](OC)C(=O)[C@H](C)C[C@H](C)/C=C/C=C/C=C/1C [zotarolimus]
Procedure, shortened: as §1

idasanutlin = compound: COc1cc(C(=O)O)ccc1NC(=O)[C@@H]1N[C@@H](CC(C)(C)C)[C@](C#N)(c2ccc(Cl)cc2F)[C@H]1c1cccc(Cl)c1F [idasanutlin]
Procedure, shortened: as §1

alisertib = compound: COc1cc(Nc2ncc3c(n2)-c2ccc(Cl)cc2C(c2c(F)cccc2OC)=NC3)ccc1C(=O)O [alisertib]
Procedure, shortened: as §1

[2] = compound: COc1cc2nc(-c3cc(F)ccc3O)nc(N[C@@H]3CNC[C@H]3C(C)(C)O)c2cc1OC
Procedure, shortened: as §1

gefitinib = compound: COc1cc2ncnc(Nc3ccc(F)c(Cl)c3)c2cc1OCCCN1CCOCC1 [gefitinib]
Procedure, shortened: as §1

[3] = compound: COc1cccc2cc(-c3nc([C@H]4CC[C@H](C(=O)O)CC4)n4ncnc(N)c34)[nH]c12
Procedure, shortened: as §1

lapatinib = compound: CS(=O)(=O)CCNCc1ccc(-c2ccc3ncnc(Nc4ccc(OCc5cccc(F)c5)c(Cl)c4)c3c2)o1 [lapatinib]
Procedure, shortened: as §1

pictilisib = compound: CS(=O)(=O)N1CCN(Cc2cc3nc(-c4cccc5[nH]ncc45)nc(N4CCOCC4)c3s2)CC1 [pictilisib]
Procedure, shortened: as §1

Measured: log2 fold change

CA1 (UniProt P00915)
Sequence of UniProt P00915 (P00915 whole entry, looked up): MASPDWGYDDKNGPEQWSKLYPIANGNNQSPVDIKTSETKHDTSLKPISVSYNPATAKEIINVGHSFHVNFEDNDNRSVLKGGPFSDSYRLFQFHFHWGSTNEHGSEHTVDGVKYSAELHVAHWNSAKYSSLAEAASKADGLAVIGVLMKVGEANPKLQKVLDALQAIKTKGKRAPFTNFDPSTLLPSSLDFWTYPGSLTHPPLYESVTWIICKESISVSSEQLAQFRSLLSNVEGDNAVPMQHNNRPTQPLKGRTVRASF
inactive: [1] -0.022 | filanesib -0.002 | zotarolimus -0.006 | idasanutlin -0.044 | alisertib -0.032 | [2] -0.026 | gefitinib 0.022 | [3] 0.018 | lapatinib -0.045 | pictilisib 0.072

CHMP4C (UniProt Q96CF2)
Sequence of UniProt Q96CF2 (Q96CF2 whole entry, looked up): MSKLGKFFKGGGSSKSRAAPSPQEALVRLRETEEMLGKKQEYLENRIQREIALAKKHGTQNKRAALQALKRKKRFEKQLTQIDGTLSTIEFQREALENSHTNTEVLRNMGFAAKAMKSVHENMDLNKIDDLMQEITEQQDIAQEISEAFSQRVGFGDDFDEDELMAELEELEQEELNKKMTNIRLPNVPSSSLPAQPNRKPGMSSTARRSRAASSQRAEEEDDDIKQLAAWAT
inactive: [1] 0.163 | filanesib 0.014 | zotarolimus -0.028 | idasanutlin -0.001 | alisertib 0.037 | [2] 0.064 | gefitinib -0.014 | [3] 0.02 | lapatinib -0.027 | pictilisib -0.005

CHMP4B (UniProt Q9H444)
inactive: [1] -0.101 | filanesib -0.106 | zotarolimus -0.015 | idasanutlin 0.034 | alisertib -0.036 | [2] 0.044 | gefitinib -0.005 | [3] 0.08 | lapatinib -0.09 | pictilisib -0.094

CBS (UniProt P35520)
Sequence of UniProt P35520 (P35520 whole entry, looked up): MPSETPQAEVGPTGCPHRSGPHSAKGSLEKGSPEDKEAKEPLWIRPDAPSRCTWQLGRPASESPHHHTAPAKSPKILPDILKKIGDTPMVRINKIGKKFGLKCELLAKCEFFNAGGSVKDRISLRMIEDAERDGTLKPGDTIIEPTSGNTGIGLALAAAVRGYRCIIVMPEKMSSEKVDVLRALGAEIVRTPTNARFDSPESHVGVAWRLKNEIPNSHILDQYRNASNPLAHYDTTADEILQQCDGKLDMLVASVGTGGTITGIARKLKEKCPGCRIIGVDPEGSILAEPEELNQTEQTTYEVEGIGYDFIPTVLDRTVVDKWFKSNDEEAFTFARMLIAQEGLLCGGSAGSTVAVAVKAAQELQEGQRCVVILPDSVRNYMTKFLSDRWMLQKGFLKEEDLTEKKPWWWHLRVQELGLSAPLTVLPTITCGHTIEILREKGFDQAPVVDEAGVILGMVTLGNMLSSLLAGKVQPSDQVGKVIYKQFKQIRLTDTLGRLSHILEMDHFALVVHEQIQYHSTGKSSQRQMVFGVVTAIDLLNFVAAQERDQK
active: [1] -0.225
inactive: filanesib -0.05 | zotarolimus 0.044 | idasanutlin 0.014 | alisertib -0.073 | [2] 0.024 | gefitinib 0.007 | [3] 0.011 | lapatinib -0.026 | pictilisib 0.043

CA8 (UniProt P35219)
Sequence of UniProt P35219 (P35219 whole entry, looked up): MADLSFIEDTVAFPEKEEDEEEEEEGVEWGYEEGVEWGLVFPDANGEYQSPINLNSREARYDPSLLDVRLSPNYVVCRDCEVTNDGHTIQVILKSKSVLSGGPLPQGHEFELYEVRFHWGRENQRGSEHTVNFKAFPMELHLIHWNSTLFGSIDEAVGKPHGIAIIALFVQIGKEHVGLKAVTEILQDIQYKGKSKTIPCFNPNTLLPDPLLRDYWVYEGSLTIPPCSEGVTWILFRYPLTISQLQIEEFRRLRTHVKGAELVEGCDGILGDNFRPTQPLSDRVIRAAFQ
inactive: [1] 0.046 | filanesib -0.055 | zotarolimus 0.09 | idasanutlin -0.073 | alisertib -0.112 | [2] -0.086 | gefitinib 0.023 | [3] 0.032 | lapatinib 0.008 | pictilisib 0.173

CMTM3 (UniProt Q96MX0)
inactive: [1] -0.122 | filanesib 0.105 | zotarolimus -0.075 | idasanutlin -0.045 | alisertib -0.069 | [2] -0.018 | gefitinib 0.021 | [3] 0.035 | lapatinib -0.062 | pictilisib -0.091

CPT1A (UniProt P50416)
inactive: [1] 0.073 | filanesib 0.204 | zotarolimus 0.118 | idasanutlin 0.086 | alisertib 0.235 | [2] 0.308 | gefitinib 0.028 | [3] -0.151 | lapatinib 0.1 | pictilisib 0.257

CERS2 (UniProt Q96G23)
Sequence of UniProt Q96G23 (Q96G23 whole entry, looked up): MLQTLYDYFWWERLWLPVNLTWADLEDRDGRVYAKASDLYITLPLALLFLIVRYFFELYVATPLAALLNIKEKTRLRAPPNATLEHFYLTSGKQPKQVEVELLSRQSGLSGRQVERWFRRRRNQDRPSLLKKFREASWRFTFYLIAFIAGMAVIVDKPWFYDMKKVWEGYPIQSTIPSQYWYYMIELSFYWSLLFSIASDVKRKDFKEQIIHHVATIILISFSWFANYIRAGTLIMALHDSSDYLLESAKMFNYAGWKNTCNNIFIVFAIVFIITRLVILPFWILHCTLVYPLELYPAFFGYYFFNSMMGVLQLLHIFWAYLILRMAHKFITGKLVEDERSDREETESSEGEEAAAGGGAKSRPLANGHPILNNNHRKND
active: pictilisib -0.262
inactive: [1] -0.045 | filanesib -0.117 | zotarolimus -0.062 | idasanutlin -0.047 | alisertib -0.129 | [2] -0.107 | gefitinib -0.095 | [3] -0.005 | lapatinib -0.03

CPSF6 isoform 2 (UniProt Q16630)
inactive: [1] -0.03 | filanesib 0.036 | zotarolimus 0.016 | idasanutlin 0.034 | alisertib -0.046 | [2] 0.063 | gefitinib 0.023 | [3] 0.025 | lapatinib -0.016 | pictilisib 0.055

CSNK2B (UniProt P67870)
Sequence of UniProt P67870 (P67870 whole entry, looked up): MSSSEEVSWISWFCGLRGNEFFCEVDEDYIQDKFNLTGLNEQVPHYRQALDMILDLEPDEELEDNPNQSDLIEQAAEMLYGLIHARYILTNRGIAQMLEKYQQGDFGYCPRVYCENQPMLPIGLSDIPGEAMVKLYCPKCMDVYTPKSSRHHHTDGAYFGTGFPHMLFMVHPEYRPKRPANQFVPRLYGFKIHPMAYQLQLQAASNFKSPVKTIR
inactive: [1] 0.113 | filanesib -0.006 | zotarolimus -0.002 | idasanutlin -0.026 | alisertib -0.013 | [2] -0.196 | gefitinib -0.013 | [3] 0.028 | lapatinib 0.04 | pictilisib 0.079

CASP10 isoform 4 (UniProt Q92851)
inactive: [1] 0.012 | filanesib 0.078 | zotarolimus 0.062 | idasanutlin -0.049 | alisertib 0.009 | [2] -0.089 | gefitinib -0.036 | [3] -0.128 | lapatinib -0.047 | pictilisib 0.079

CHCHD4 isoform 2 (UniProt Q8N4Q1)
Sequence of UniProt Q8N4Q1 (Q8N4Q1 whole entry, looked up): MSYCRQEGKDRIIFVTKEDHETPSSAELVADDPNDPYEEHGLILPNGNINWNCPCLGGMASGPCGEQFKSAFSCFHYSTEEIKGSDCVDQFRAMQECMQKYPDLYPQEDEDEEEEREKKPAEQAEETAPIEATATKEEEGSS
inactive: [1] 0 | filanesib -0.059 | zotarolimus 0.032 | idasanutlin -0.043 | alisertib -0.099 | [2] -0.285 | gefitinib 0.011 | [3] 0.102 | lapatinib 0.341 | pictilisib -0.016

CAMSAP1 isoform 3 (UniProt Q5T5Y3)
Sequence of UniProt Q5T5Y3 (Q5T5Y3 whole entry, looked up): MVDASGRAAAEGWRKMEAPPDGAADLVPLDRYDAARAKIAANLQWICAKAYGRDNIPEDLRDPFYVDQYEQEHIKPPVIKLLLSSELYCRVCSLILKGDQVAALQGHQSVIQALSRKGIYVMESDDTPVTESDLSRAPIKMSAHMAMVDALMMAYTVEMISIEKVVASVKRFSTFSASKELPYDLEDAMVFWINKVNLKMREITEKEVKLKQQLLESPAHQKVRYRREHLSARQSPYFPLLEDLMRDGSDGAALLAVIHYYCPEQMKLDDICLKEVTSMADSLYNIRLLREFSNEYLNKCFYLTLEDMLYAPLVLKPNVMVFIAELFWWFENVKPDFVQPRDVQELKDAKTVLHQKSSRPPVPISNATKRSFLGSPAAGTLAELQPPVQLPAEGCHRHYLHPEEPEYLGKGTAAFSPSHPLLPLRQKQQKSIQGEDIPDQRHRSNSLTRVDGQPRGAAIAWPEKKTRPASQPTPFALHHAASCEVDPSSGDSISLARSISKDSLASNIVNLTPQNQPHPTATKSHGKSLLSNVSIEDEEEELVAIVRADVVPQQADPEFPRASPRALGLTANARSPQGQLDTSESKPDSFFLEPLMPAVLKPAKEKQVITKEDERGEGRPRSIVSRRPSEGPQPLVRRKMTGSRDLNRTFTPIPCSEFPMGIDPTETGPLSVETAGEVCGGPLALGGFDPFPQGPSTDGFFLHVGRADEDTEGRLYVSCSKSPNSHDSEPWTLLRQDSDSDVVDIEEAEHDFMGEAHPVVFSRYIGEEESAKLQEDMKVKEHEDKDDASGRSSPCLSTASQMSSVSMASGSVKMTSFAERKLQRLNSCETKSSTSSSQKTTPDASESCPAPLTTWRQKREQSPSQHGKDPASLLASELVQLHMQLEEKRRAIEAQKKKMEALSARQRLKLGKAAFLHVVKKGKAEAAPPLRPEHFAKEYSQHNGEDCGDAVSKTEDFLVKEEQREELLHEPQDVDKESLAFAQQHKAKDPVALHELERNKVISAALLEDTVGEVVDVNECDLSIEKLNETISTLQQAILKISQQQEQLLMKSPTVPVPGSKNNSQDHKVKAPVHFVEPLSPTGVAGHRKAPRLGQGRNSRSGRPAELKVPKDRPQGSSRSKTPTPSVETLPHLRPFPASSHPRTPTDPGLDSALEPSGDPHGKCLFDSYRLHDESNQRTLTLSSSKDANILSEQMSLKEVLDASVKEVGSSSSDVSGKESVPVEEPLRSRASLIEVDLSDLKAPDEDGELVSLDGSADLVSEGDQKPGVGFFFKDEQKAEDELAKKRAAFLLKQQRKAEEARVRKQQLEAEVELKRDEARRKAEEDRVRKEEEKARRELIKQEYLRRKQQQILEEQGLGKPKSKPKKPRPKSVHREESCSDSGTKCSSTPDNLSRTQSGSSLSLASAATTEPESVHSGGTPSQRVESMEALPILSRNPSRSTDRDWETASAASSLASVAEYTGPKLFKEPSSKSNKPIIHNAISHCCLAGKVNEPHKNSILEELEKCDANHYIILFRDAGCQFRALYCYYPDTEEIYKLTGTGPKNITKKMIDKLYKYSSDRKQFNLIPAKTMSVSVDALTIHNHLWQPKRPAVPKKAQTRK
inactive: [1] 0.011 | filanesib -0.015 | zotarolimus 0.045 | idasanutlin 0.091 | alisertib 0.039 | [2] 0.169 | gefitinib -0.034 | [3] 0.056 | lapatinib 0.095 | pictilisib 0.118

COPS3 (UniProt Q9UNS2)
inactive: [1] 0.12 | filanesib -0.035 | zotarolimus -0.004 | idasanutlin -0.09 | alisertib -0.012 | [2] 0.008 | gefitinib -0.031 | [3] 0.052 | lapatinib -0.015 | pictilisib -0.063

CS (UniProt O75390)
inactive: [1] 0.012 | filanesib -0.172 | zotarolimus 0.011 | idasanutlin -0.033 | alisertib -0.013 | [2] -0.139 | gefitinib 0.041 | [3] 0.059 | lapatinib -0.027 | pictilisib 0.099

CSK (UniProt P41240)
Sequence of UniProt P41240 (P41240 whole entry, looked up): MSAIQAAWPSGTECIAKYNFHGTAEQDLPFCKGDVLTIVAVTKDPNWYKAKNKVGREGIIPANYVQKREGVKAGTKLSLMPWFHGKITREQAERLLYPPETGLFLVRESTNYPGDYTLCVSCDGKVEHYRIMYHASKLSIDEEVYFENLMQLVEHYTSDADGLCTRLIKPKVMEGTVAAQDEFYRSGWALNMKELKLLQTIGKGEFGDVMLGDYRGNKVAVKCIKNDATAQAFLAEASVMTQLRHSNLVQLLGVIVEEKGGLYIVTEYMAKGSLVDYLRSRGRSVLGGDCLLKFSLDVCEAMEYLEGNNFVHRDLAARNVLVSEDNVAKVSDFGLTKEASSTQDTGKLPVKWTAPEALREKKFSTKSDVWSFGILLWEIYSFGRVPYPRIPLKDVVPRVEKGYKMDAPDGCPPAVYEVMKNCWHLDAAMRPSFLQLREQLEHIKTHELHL
inactive: [1] 0.034 | filanesib -0.049 | zotarolimus 0.007 | idasanutlin -0.056 | alisertib -0.018 | [2] 0.024 | gefitinib 0.024 | [3] -0.049 | lapatinib 0.008 | pictilisib 0.02

CES2 isoform 4 (UniProt O00748)
inactive: [1] -0.099 | filanesib 0.055 | zotarolimus 0.078 | idasanutlin 0.053 | alisertib 0.023 | [2] -0.044 | gefitinib 0.03 | [3] -0.145 | lapatinib 0.161 | pictilisib 0.103

CHAF1A (UniProt Q13111)
inactive: [1] -0.149 | filanesib 0.143 | zotarolimus -0.145 | idasanutlin 0.05 | alisertib 0 | [2] 0.007 | gefitinib 0.169 | [3] 0.004 | lapatinib 0.169 | pictilisib 0.031

CSTF2 (UniProt P33240)
inactive: [1] -0.052 | filanesib 0.005 | zotarolimus -0.009 | idasanutlin 0.013 | alisertib -0.016 | [2] -0.005 | gefitinib -0.07 | [3] 0.023 | lapatinib 0.021 | pictilisib 0.069

CCNK isoform 4 (UniProt O75909)
Sequence of UniProt O75909 (O75909 whole entry, looked up): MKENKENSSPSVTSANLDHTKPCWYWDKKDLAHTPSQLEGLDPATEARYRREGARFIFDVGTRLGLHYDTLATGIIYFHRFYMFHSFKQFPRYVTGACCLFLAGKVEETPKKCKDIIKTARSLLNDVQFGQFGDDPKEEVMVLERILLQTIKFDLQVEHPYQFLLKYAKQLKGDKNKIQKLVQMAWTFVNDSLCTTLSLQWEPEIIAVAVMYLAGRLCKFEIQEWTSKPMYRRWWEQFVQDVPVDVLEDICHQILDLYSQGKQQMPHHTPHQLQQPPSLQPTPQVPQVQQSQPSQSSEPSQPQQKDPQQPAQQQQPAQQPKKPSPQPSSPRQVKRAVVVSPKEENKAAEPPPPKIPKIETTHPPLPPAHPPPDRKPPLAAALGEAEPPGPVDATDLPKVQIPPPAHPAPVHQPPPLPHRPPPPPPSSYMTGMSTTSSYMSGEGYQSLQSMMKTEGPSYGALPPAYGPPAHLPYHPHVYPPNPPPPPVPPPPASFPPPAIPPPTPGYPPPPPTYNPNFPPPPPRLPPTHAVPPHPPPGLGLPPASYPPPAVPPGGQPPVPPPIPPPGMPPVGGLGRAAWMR
inactive: [1] -0.067 | filanesib 0.177 | zotarolimus 0.163 | idasanutlin 0.061 | alisertib -0.013 | [2] -0.021 | gefitinib -0.014 | [3] 0.024 | lapatinib 0.066 | pictilisib -0.033

CPD (UniProt O75976)
inactive: [1] 0.022 | filanesib 0.082 | zotarolimus -0.045 | idasanutlin -0.005 | alisertib -0.038 | [2] 0.046 | gefitinib 0.007 | [3] 0.015 | lapatinib -0.01 | pictilisib 0.034

CETN2 (UniProt P41208)
Sequence of UniProt P41208 (P41208 whole entry, looked up): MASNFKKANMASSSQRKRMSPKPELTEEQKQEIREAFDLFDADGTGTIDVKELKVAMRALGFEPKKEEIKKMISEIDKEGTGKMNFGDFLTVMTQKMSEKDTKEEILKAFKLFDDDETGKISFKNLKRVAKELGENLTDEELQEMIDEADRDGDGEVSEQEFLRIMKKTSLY
inactive: [1] -0.114 | filanesib 0.225 | zotarolimus -0.067 | idasanutlin 0.042 | alisertib -0.112 | [2] 0.141 | gefitinib 0.019 | [3] 0.028 | lapatinib -0.207 | pictilisib 0.028

C4orf33 (UniProt Q8N1A6)
inactive: [1] -0.055 | filanesib 0.072 | zotarolimus -0.009 | idasanutlin -0.054 | alisertib -0.17 | [2] -0.026 | gefitinib 0.029 | [3] 0.061 | lapatinib 0 | pictilisib 0.049

COCH (UniProt O43405)
inactive: [1] -0.018 | filanesib 0.024 | zotarolimus -0.018 | idasanutlin 0.077 | alisertib -0.063 | [2] -0.144 | gefitinib 0.131 | [3] -0.078 | lapatinib 0.049 | pictilisib 0.001

CIT isoform 4 (UniProt O14578)
inactive: [1] -0.099 | filanesib 0.055 | zotarolimus -0.003 | idasanutlin 0.027 | alisertib -0.036 | gefitinib -0.12 | [3] -0.06 | lapatinib 0.031 | pictilisib -0.044
active: [2] -0.228

CDC123 (UniProt O75794)
inactive: [1] 0.005 | filanesib -0.043 | zotarolimus -0.016 | idasanutlin 0.032 | alisertib -0.048 | [2] 0.024 | gefitinib -0.057 | [3] 0.001 | lapatinib 0.017 | pictilisib -0.027

CIZ1 (UniProt Q9ULV3)
inactive: [1] 0.039 | filanesib 0.04 | zotarolimus -0.006 | idasanutlin 0.054 | alisertib -0.042 | [2] -0.106 | gefitinib -0.099 | [3] 0.034 | lapatinib 0.025 | pictilisib 0.05

CALCOCO2 isoform 4 (UniProt Q13137)
inactive: [1] -0.041 | filanesib -0.166 | zotarolimus -0.044 | idasanutlin 0.014 | alisertib 0 | [2] 0.018 | gefitinib -0.07 | [3] -0.08 | lapatinib 0 | pictilisib 0.031

CAMK2G isoform 6 (UniProt Q13555)
inactive: [1] -0.018 | filanesib 0.269 | zotarolimus 0.039 | idasanutlin -0.101 | alisertib -0.173 | [2] -0.032 | gefitinib -0.006 | [3] -0.204 | lapatinib 0.12 | pictilisib 0.141

CDK5 (UniProt Q00535)
inactive: [1] 0.004 | filanesib 0.024 | zotarolimus -0.003 | idasanutlin -0.099 | alisertib -0.046 | [2] 0.054 | gefitinib 0.002 | [3] 0 | lapatinib -0.033 | pictilisib -0.011
